The source of these data is ChEMBL document CHEMBL4513216, “Probing the Open Global Health Chemical Diversity Library for Multistage-Active Starting Points for Next-Generation Antimalarials” (ACS Infect Dis, 2020).

Each structure is given as a SMILES string. Out of some 65,000 compounds screened, about 2,100 (3.2%) showed an effect of 50% or more. The median lay at about -52%. For the sample, strong results were picked, then their nearest neighbours and some compounds at random.

The assay deals with Plasmodium falciparum. Briefly: Screen against P. falciparum Asexual Blood Stage (ABS), at 5uM. The note with it: tested at 5 uM. It counts as functional, Dd2.
`Cc1nnc([C@H]2C[C@@H]3CCN(Cc4cc(C)on4)C[C@H]3O2)[nH]1`: the INHIBITION is reported as -33.8%.
In the case of `Cc1ccc(CN2Cc3nnn(C)c3C(COCCN(C)C)C2)s1` (stereo not given), the INHIBITION worked out at 73.9%.
Regarding `CN(C(=O)c1ccon1)[C@@H]1CCC[C@@H](Oc2ccccc2)[C@@H]1O`, the INHIBITION is reported as 79.8%.
With `CCOc1cccc(C(C)NCc2ccc(OC)c(OC)c2OC)c1` (stereo not given), the INHIBITION was 77.6%.
`c1cnc(N2C[C@H]3CN(CC4CCOC4)C[C@H]3C2)nc1` (stereo not given in full): the INHIBITION was -53%.
For `c1cc(CO[C@@H]2CN(Cc3ccoc3)[C@@H]3CCCO[C@@H]32)ccn1`, the INHIBITION was -102%.
In the case of `Cc1noc([C@]23COC[C@H]2CN(C(C)C)C3)n1`, the INHIBITION is -38.3%.
`CCN(C)c1ncc2c(c1C(=O)O)CCN(C1CCOC1)C2` (stereo not given): the INHIBITION came to -4.54%.
Take `Cn1ccnc1CN1CCN2C[C@H](Oc3cncnc3)C[C@H]2C1`: the INHIBITION is -70.4%.
The result for `Cc1cccc(OCC2CCCN(C(=O)CN(C)C3CCNCC3)C2)c1` (stereo not given) reads 73.8%.
The result for `O=C(NCCc1ccccn1)[C@@]12CCO[C@@H]1CCN(C1CCC1)C2` reads 44.6%; that for `NCC(c1cccnc1)N1CCOCC1` (stereo not given), -122%.
For `CC(Cc1cccc(Cl)c1)NC(=O)NCc1ncnn1C` (stereo not given), the INHIBITION is reported as -104%.
With `CC(Cc1cccc(Cl)c1)NC(=O)Nc1cnn(CC(N)=O)c1` (stereo not given), the INHIBITION is on record as -5.01%.
On to `FC1(F)CCN(Cc2cccnc2)CC12CCN(c1ccccc1)C2` (stereo not given), for which the INHIBITION came to 85.3%.
Under `CN1C[C@@H]2C[C@H](C(=O)Nc3cccnc3)[C@H](C1)O2` stands -69.3%; under `COCCCNc1c(C#N)c2c(c3nncn13)CN(C)CC2`, -104%.
As to `O=C(c1c[nH]c2ncccc12)N(Cc1ccco1)C1CCCC1`, the INHIBITION was 87%.
Under `CCN1CCNC(=O)C12CCN(C(=O)Cc1ccccn1)CC2` stands -95%; under `CO[C@H]1COCCN(Cc2c[nH]c3ccccc23)C1`, -48.4%.
The result for `CS(=O)(=O)CCCNC1(c2ccc(Br)cc2)CCC1` reads 78.5%; that for `c1ccc(CN2CCOCC3(CCN(C4CCOCC4)C3)C2)cc1` (stereo not given), 82.2%.
Under `O=C(c1ccsc1)N1CCN2C[C@H](OCc3ccccn3)C[C@H]2C1` stands -131%.
As for `Cc1ccc(C(=O)N2C[C@H]3CNC[C@H]3C2)cn1`, the INHIBITION is reported as -104%.
Regarding `CN1[C@H](Cn2cccn2)C[C@@H]2CN(Cc3cccs3)CC[C@@H]21`, the INHIBITION amounted to 75.8%.
With `COc1ccc(CC(=O)N2CCN(Cc3ccco3)C[C@H]2C)cc1OC`, the INHIBITION was -28.9%.
In the case of `O=C(c1ccc[nH]1)N1CCC2(CCCN2Cc2cccnc2)CC1`, the INHIBITION was -9.26%.
For `CC/C=C(/C)C(=O)NS(=O)(=O)c1ccc(C#N)c(C(F)(F)F)c1`, the INHIBITION was -159%.
For `Cc1cc(CN(C)C(=O)CN2CCCC2=O)no1`, the INHIBITION is -32.3%.
Regarding `CC(C)c1nccc([C@H]2C[C@@H]3CCN(Cc4ccoc4)C[C@H]3O2)n1`, the INHIBITION is on record as -81.1%.
The result for `O=C1CC2(CCN(Cc3ccccn3)C2)CN1c1cccnc1` (stereo not given) reads -14.1%; that for `Cc1nc[nH]c1CN(C)CC1CCCN(CCc2ccc(Cl)cc2)C1` (stereo not given), 82.9%.
With `CCC1CN(CC(=O)NCCN(CC)CC)c2ccccc2S1` (stereo not given), the INHIBITION is given as 76.7%.
Under `COc1ccc(-n2cccn2)c(CN2CCOCC(CN(C)C)C2)c1` (stereo not given) stands 78.4%; under `N#CC1CCCN(c2nc(-c3ccccc3)nc3c2CCNCC3)C1` (stereo not given), 79.9%; under `OC[C@H]1CN2CCN(c3ccccn3)C[C@@H]2[C@@H]1c1ccccc1`, -11.3%.
Regarding `CN1CCN([C@@H]2CN(C(=O)Cc3ccsc3)[C@@H]3CCCO[C@H]23)CC1`, the INHIBITION was -66.9%.
As to `Cc1cc(C)c(CNc2cnc3ccccc3n2)c(=O)[nH]1`, the INHIBITION was determined as 12.9%.
Under `c1cnc(N2CCN3C[C@H](Oc4cncnc4)C[C@H]3C2)nc1` stands -102%; under `CN(Cc1ccccc1)c1ncccc1CNC1CN2CCC1CC2` (stereo not given), 62.6%; under `CC(C)N1CCOC(c2ccnc(N(C)C)n2)C1` (stereo not given), -133%.
Take `Cc1ccc2nc(CN(C)Cc3n[nH]c4c3CCCCC4)[nH]c2c1C`: the INHIBITION is recorded as 85.8%.
The result for `Cc1cccc(C)c1NC(=O)CNC(C)Cc1ccsc1` (stereo not given) reads 29.6%; that for `O=C(CN1CCCC(c2ccn[nH]2)C1)Nc1nc2c(s1)CCC2` (stereo not given), 89.2%; that for `Cc1nc(C2CCNCC2)cc(N(C)Cc2cc3cc(F)ccc3[nH]2)n1`, 75.9%.
As for `CO[C@@H]1CCN(C2CCOCC2)C[C@@H]1Cc1ccccc1`, the INHIBITION was 80.8%.
Under `Cc1cccnc1N1CC2(CCN(Cc3cnn(C)c3)C2)C1` stands 23.4%; under `OC(CNCc1ccccc1C(F)(F)F)c1ccccc1` (stereo not given), 82.4%.
As to `Cc1cc(CN2C[C@@H]3COC[C@]3(COCC(=O)N(C)C)C2)no1`, the INHIBITION is listed as -23%.
Under `CN(CCc1cccc2ccccc12)Cc1nc(N)nc(N(C)C)n1` stands 92.2%.
